± gives the standard deviation of the averaged measurements.
Test system: AEK1 (Tb927.3.2440)
Experiment: percent reduction in TR-FRET probe signal relative to DMSO control; higher = stronger displacement of ATP-site probe (binding)
Conditions: 1 µM; incubation time 1 h

| SMILES | percent reduction in TR-FRET probe signal [%] |
| --- | --- |
| Cn1cc(-c2ccc3nnc(C(F)(F)c4ccc5ncccc5c4)n3n2)cn1 | -0.537 ± 18 |
| CC(=O)Nc1nc(C)c(-c2ccc(Cl)c(S(=O)(=O)NCCO)c2)s1 | -6.5 ± 15 |
| CN(C)Cc1cccc(N/C(=C2\C(=O)Nc3cc(C(=O)N(C)C)ccc32)c2ccccc2)c1 | -0.927 ± 9.6 |
| Nc1cccc(S(=O)(=O)N2CCCN(S(=O)(=O)c3ccc4c(c3)OCCO4)CC2)c1 | -6.38 ± 4.5 |
| O=c1ccc2ccc(O)c(O)c2o1 [Daphnetin] | -1.13 ± 8.9 |
| O=C1Nc2cc(Br)ccc2/C1=C1/Nc2ccccc2/C1=N\O | 2.19 ± 11 |
| Cc1nc(NC(=O)N2CCC[C@H]2C(N)=O)sc1-c1csc(C(C)(C)C)n1 | 3.71 ± 6.7 |
| COc1ccc2cc(-c3[nH]c(-c4ccc(S(C)=O)cc4)nc3-c3ccncc3)ccc2c1 (stereo not drawn) [Tie2 kinase inhibitor] | 2.05 ± 9.9 |
| Cc1ccc(NC(=O)c2cccc(C(C)(C)C#N)c2)cc1Nc1ccc2ncn(C)c(=O)c2c1 | -9.01 ± 3.1 |
| COc1cc2nccc(Oc3ccc(NC(=O)Nc4ccc(F)cc4F)c(F)c3)c2cc1OC | 10.2 ± 11 |
| CCc1cc(Nc2nccc(-c3c(-c4ccc(OC)c(C(=O)Nc5c(F)cccc5F)c4)nc4ccccn34)n2)c(OC)cc1N1CCC(N2CCN(S(C)(=O)=O)CC2)CC1 | -12.2 ± 12 |
| Cc1ccc(C(=O)Nc2ccc(CN3CCN(C)CC3)c(C(F)(F)F)c2)cc1C#Cc1cnc2cccnn12 | 0.933 ± 14 |
| Cc1ncc(-c2ccnc(Nc3ccc(S(C)(=O)=O)cc3)n2)n1C(C)C | -3.5 ± 1.6 |
| C=CC(=O)Nc1cccc(Nc2nc(Nc3ccc(NC4CN(CCF)C4)cc3OC)ncc2C(F)(F)F)c1 | -12.2 ± 9.2 |
| Cc1ccc(S(=O)(=O)/C=C/C#N)cc1 | -7.27 ± 4.2 |
| O=C(c1ccc(/C=C/c2n[nH]c3ccccc23)cc1)N1CCNCC1 | 51.6 ± 14 |
| COCCOc1cnc2ccn([C@H](C)c3nnc4c(F)cc(-c5cnn(C)c5)cn34)c(=O)c2c1 | 5.44 ± 17 |

| SMILES | percent reduction in TR-FRET probe signal [%] |
| --- | --- |
| Cl.N=C(N)NC(=N)NCCc1ccccc1 [Phenformin HCl] | 12.1 ± 8.3 |
| Cc1csc(-c2nnc(Nc3ccc(Oc4ncccc4-c4ccnc(N)n4)cc3)c3ccccc23)c1 | 55.7 ± 11 |
| CCS(=O)(=O)c1cccc(-c2cc(C(=O)NC3CCN(C)CC3)c(C)c3[nH]c4ncc(C)cc4c23)c1 | 79.9 ± 8.1 |
| Cn1ncc(Cl)c1-c1cc(C(=O)N[C@H](CN)Cc2ccc(F)c(F)c2)oc1Cl | 33.2 ± 9.4 |
| CC1(C)CNc2cc(NC(=O)c3cccnc3NCc3ccncc3)ccc21.O=P(O)(O)O.O=P(O)(O)O [Motesanib Diphosphate (AMG-706)] | 2.79 ± 7.6 |
| COc1cc2ncnc(Nc3ccc(F)c(Cl)c3)c2cc1NC(=O)/C=C/CN1CCCCC1 | -9.62 ± 5 |
| CNC(=O)c1ccc(C)c(-n2c(C)cc(OCc3ccc(F)cc3F)c(Br)c2=O)c1 | -1.42 ± 7.4 |
| COc1ccc(COc2cc3oc(=O)c4cc(C(C)O)ccc4c3cc2OC)cc1 (stereo not drawn) [Palomid 529 (P529)] | -5.44 ± 9.3 |
| CS(=O)(=O)CCNCc1ccc(-c2ccc3ncnc(Nc4ccc(OCc5cccc(F)c5)c(Cl)c4)c3c2)o1.Cc1ccc(S(=O)(=O)O)cc1.Cc1ccc(S(=O)(=O)O)cc1 | 19.5 ± 21 |
| Cn1cc(-c2ccc3ncc(Cc4ccc5ncccc5c4)n3n2)cn1 | 4.34 ± 8.7 |
| CC(C)Nc1cc(-c2c[nH]c(C(=O)N[C@H](CO)c3cccc(Cl)c3)c2)c(Cl)cn1 | 0.153 ± 2.1 |
| Cl.Cl.Clc1ccc(Nc2nnc(Cc3ccncc3)c3ccccc23)cc1 [Vatalanib (PTK787) 2HCl] | 4.61 ± 8.7 |
| CC(C)(C)c1nc(-c2cccc(NS(=O)(=O)c3c(F)cccc3F)c2F)c(-c2ccnc(N)n2)s1 | 6.2 ± 7.3 |
| COc1ccc(-c2cc3c(C)nc(N)nc3n([C@H]3CC[C@H](OCCO)CC3)c2=O)cn1 | -8.41 ± 7.5 |
| Cc1ccc(C(=O)Nc2ccc(CN3CCN(C)CC3)c(C(F)(F)F)c2)cc1C#Cc1cnc2[nH]ncc2c1 | 29.4 ± 11 |
| COc1ccc(-c2ccc3ncc4c(c3c2)n(-c2ccc(N3CCNCC3)c(C(F)(F)F)c2)c(=O)n4C)cn1.O=C(O)/C=C\C(=O)O | -5.09 ± 8.7 |

From the supplement of paper PMC10720658
